Data: PubChem BioAssay (NCI)
Compounds without any hit were thinned out: in the full panel of roughly 83,000, 20% have a hit.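 The endpoint reported here, percent growth, reads 100 for growth as untreated, 0 for no net growth and -100 for all cells dead.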 Unmarked numbers belong to inactive results. Activity calls are given as the source filed them. Rule for the calls: active = growth percent below 10; inactive = the rest.

Experiments:
Experiment in all cases: NCI-60 one-dose screen, 48 h (100 = growth as untreated, 0 = no growth, -100 = all killed)
Conditions in all cases: 10 µM unless noted
SK-MEL-2 melanoma = tested on: SK-MEL-2 melanoma
EKVX NSCLC = tested on: EKVX NSCLC
SN12C renal = tested on: SN12C renal
UO-31 renal = tested on: UO-31 renal
TK-10 renal = tested on: TK-10 renal
ACHN renal = tested on: ACHN renal
CAKI-1 renal = tested on: CAKI-1 renal
A498 renal = tested on: A498 renal
MOLT-4 leukemia = tested on: MOLT-4 leukemia
SR leukemia = tested on: SR leukemia
RPMI-8226 leukemia = tested on: RPMI-8226 leukemia
OVCAR-5 ovarian = tested on: OVCAR-5 ovarian
OVCAR-4 ovarian = tested on: OVCAR-4 ovarian
SK-OV-3 ovarian = tested on: SK-OV-3 ovarian
IGROV1 ovarian = tested on: IGROV1 ovarian
OVCAR-3 ovarian = tested on: OVCAR-3 ovarian
HS 578T breast = tested on: HS 578T breast
NCI/ADR-RES ovarian = tested on: NCI/ADR-RES ovarian
OVCAR-8 ovarian = tested on: OVCAR-8 ovarian

SMILES | growth (SK-MEL-2 melanoma) | growth (EKVX NSCLC) | growth (SN12C renal) | growth (UO-31 renal) | growth (TK-10 renal) | growth (ACHN renal) | growth (CAKI-1 renal) | growth (A498 renal) | growth (MOLT-4 leukemia) | growth (SR leukemia) | growth (RPMI-8226 leukemia) | growth (OVCAR-5 ovarian) | growth (OVCAR-4 ovarian) | growth (SK-OV-3 ovarian) | growth (IGROV1 ovarian) | growth (OVCAR-3 ovarian) | growth (HS 578T breast) | growth (NCI/ADR-RES ovarian) | growth (OVCAR-8 ovarian)
O=C(NC(CSSCC(NC(=O)c1ccccc1)C(=O)O)C(=O)O)c1ccccc1 (centres undefined) | 97.3% | 103% | 102% | 91.8% | 101% | 102% | 91.6% | 86.1% | -1.1% (active) | 15.3% | 104% | 105% | 128% | 102% | 96.7% | 99.6% | 96.3% | 97.3% | –
COc1cc2c(cc1-c1c(C)noc1C)ncc1nc(C3CCC(F)(F)CC3)n(C3CCC(OC(F)F)CC3)c12 (centres undefined) | 46% | 53.9% | 76.6% | 18.2% | 41.3% | 66.2% | 52.1% | 61.2% | 59.7% | 33.5% | 20% | 76.2% | 50.5% | 17.6% | 70.1% | 44.6% | 61.4% | 47.4% | –
N#Cc1nc2c(S(=O)(=O)c3ccc(Cl)cc3)c(N)n(Nc3cccc(Cl)c3)c2nc1C#N | 121% | 33.3% | 56.8% | 63% | 36.3% | 67.7% | 88.5% | 49.2% | 49.5% | -6.78% (active) | 3.39% (active) | 68.4% | 42.6% | 50.2% | – | 59.4% | 31.2% | 79.6% | –
O=C(COc1ccc(/C=C2\Oc3ccccc3C2=O)cc1)c1ccc(Cl)cc1 | 82.7% | 98.8% | 103% | 110% | 120% | 104% | 81.8% | 112% | 87.9% | 90.8% | 111% | 97.4% | 115% | 105% | – | 96.6% | 112% | 110% | 105%
CC(=O)c1ccc(NCC(=O)Nc2ccccn2)cc1 | 105% | 101% | 106% | 86.4% | 146% | 103% | 87.9% | 104% | 100% | 108% | 113% | 109% | 98.9% | 97% | 94.8% | 117% | 106% | 105% | –
CN(C)CC1=NC2SC=C(c3ccccc3)C2C(=O)N1CC#N (centres undefined) | 104% | 95.9% | 109% | 13.2% | 95.3% | 104% | 97.5% | 103% | 82% | 70.4% | 49.6% | 89.7% | 85.3% | 119% | – | 110% | 118% | 98.1% | 97.1%
CC(=O)O[C@]1(C(C)=O)CCC2C3C[C@H](C)C4=CC(=O)CC[C@]4(C)C3CC[C@@]21C (some centres undefined) | 98.1% | 72.6% | 63.1% | 65.6% | 106% | 96.6% | 73.8% | 103% | 81.7% | – | 58.9% | 90.6% | 93% | 81.9% | 81.6% | 115% | 130% | 79.6% | 91.7%
N#C/C(=C/C=C/c1cccc(Cl)c1)S(=O)c1ccccc1 (centres undefined) | -12.3% (active) | -56.3% (active) | -55.4% (active) | -65.6% (active) | -82.5% (active) | -82.6% (active) | -68.2% (active) | -69.9% (active) | -0.839% (active) | 1.43% (active) | -13.4% (active) | -45.1% (active) | -52.9% (active) | 19.6% | -25.7% (active) | -86.1% (active) | 11.6% | 7.8% (active) | –
Cn1c(-c2c(N)n(Cc3cccnc3)c3nc(C#N)c(C#N)nc23)nc2ccccc21 | 107% | 87.1% | 106% | 31.5% | 55.5% | 85.8% | 92.1% | 98.9% | 74.1% | 40.1% | 94.5% | 78% | 102% | 116% | – | 99.5% | 106% | 95.5% | 80.5%
CCCCCCCCn1ccc2cc(NC(=O)Cn3cc(CN4CCCC4)nn3)ccc21 | 68.6% | 88.8% | 44.4% | 6.9% (active) | 89.9% | 89.4% | 8.76% (active) | 87.2% | 32.8% | 19.2% | -66% (active) | 88.4% | 76.2% | 87.2% | 76% | 51.9% | 76.8% | 92.7% | –
Cc1ccc(C(=O)COc2cccc(/C=C3\Oc4ccccc4C3=O)c2)cc1 | 105% | 97.1% | 105% | -37.1% (active) | 114% | 97.6% | 47.6% | 147% | 73.8% | 71.9% | 106% | 106% | 85.7% | 134% | – | 96.6% | 322% | 88.3% | 106%
C=C(C)[C@@H]1CC[C@]2(C(=O)NC3CCCCC3)CC[C@]3(C)[C@H](CC[C@@H]4[C@@]5(C)CCCNC(C)(C)[C@@H]5CC[C@]43C)[C@@H]12 | 35% | 77.6% | 61.6% | 61.5% | 86.5% | 51% | 26.4% | 68.7% | -2.14% (active) | -22.5% (active) | -32.5% (active) | 82.8% | 44.6% | 95.8% | 55.1% | 64.8% | 78.8% | 57.7% | –
CCCCC1CCCCN1C(=O)OCC (centres undefined) | 101% | 122% | 103% | 88.7% | 92.7% | 103% | 101% | 102% | 115% | – | 118% | 98.4% | 112% | 99.1% | 112% | 112% | 116% | 113% | 106%
O=C(CCCCCCSc1nc(-c2ccccc2)cc(-c2ccc(Cl)cc2)n1)NO | 81.3% | 44.5% | 20.7% | -2.31% (active) | 21.1% | 4.89% (active) | -7.71% (active) | 24.2% | 1.04% (active) | – | 15.7% | 21.6% | 41.3% | 0.785% (active) | -19.6% (active) | 25.2% | 45.7% | -25.5% (active) | 8.67% (active)
COc1cc(/C=N/n2c(CN3CCOCC3)nc3ccccc3c2=O)cc(OC)c1OC | 113% | 107% | 101% | 87.7% | 103% | 103% | 100% | 81.8% | 103% | – | 107% | 97.4% | 104% | 103% | 98.3% | 106% | 105% | 101% | 96.1%
COc1nc2c(c(=O)n1C)CN(c1ccccc1)C(=O)CN2C | 69.6% [100 µM] | 58.2% [100 µM] | 51.3% [100 µM] | 26% [100 µM] | 52.3% [100 µM] | 46.4% [100 µM] | 61.7% [100 µM] | 61% [100 µM] | 40.6% [100 µM] | 51.5% [100 µM] | – | 79.9% [100 µM] | 53.4% [100 µM] | 62.5% [100 µM] | 37.6% [100 µM] | 56.5% [100 µM] | 59.9% [100 µM] | 54.2% [100 µM] | –
CCCCCCCOc1c(OC)cc(C2CC(=O)Nc3c2c(C)nn3-c2nc3ccccc3[nH]2)cc1OC (centres undefined) | -56.8% (active) | -26.5% (active) | 9.34% (active) | -69.7% (active) | 11% | 1.49% (active) | -41% (active) | -28.6% (active) | 15.2% | – | 8.24% (active) | 9.97% (active) | -11.8% (active) | -51.3% (active) | 2.58% (active) | -67.1% (active) | -19.8% (active) | 13.7% | -19.4% (active)
